From PubChem BioAssay (NCI)
This is part of a sample that, as a whole, favours compounds with a hit. Of some 79,000 tested, about 15% had one in any assay. The source made the active and inactive calls. Cut-off read from the data, not from the text of the source: active = growth inhibition above about 70%; inactive = the rest.

Key:
[1] = NCI Yeast Anticancer Drug Screen. Data for the rad52 strain (AID 147);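 note: 0% = growth of vehicle-treated control cultures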; details: S. cerevisiae rad52 mutant growth inhibition, active compounds read high
How it was run: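 Vehicle-treated cultures served as the reference for growth inhibition of compound-exposed yeast bearing a DNA repair mutation.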

[2] = NCI Yeast Anticancer Drug Screen. Data for the wt1 strain (AID 149);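 note: 0% = growth of vehicle-treated wt1 cultures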; details: S. cerevisiae wt1 strain (SPY 50644) growth inhibition, active compounds read high
How it was run: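 Compounds are added to wt1 yeast cultures. Growth is then measured. Inhibition is expressed relative to vehicle-treated controls.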

[3] = NCI Yeast Anticancer Drug Screen. Data for the rad50EPP+ strain (AID 151);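 note: 0% = growth of vehicle-treated control cultures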; details: S. cerevisiae rad50 mutant strain, active compounds read high
How it was run: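 In this screen, rad50EPP+ yeast were exposed to compounds. Growth inhibition was scored against vehicle-treated controls.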

[4] = NCI Yeast Anticancer Drug Screen. Data for the mgt1 strain (AID 153); details: S. cerevisiae mgt1 mutant growth inhibition, active compounds read high
How it was run: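 mgt1 strain exposed; growth vs vehicle control recorded as inhibition.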

[5] = NCI Yeast Anticancer Drug Screen. Data for the rad50 strain (AID 155);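 note: 0% = growth of vehicle-only cultures of the same strain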; details: S. cerevisiae rad50 strain growth inhibition, active compounds read high
How it was run: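 Inhibition values express reduced yeast growth in compound-treated cultures relative to vehicle-treated controls.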

[6] = NCI Yeast Anticancer Drug Screen. Data for the mec2-1 strain (AID 157); details: S. cerevisiae mec2-1 strain, active compounds read high
How it was run: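 Vehicle-treated cultures served as reference for growth inhibition of compound-exposed mec2-1 yeast.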

[7] = NCI Yeast Anticancer Drug Screen. Data for the rad14 strain (AID 159);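 note: 0% = growth of vehicle-treated control cultures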; details: S. cerevisiae rad14 strain growth inhibition, active compounds read high
How it was run: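 A mutant yeast strain defective in DNA damage repair is treated with compound; inhibition of its growth is scored against untreated, vehicle-exposed cultures.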

[8] = NCI Yeast Anticancer Drug Screen. Data for the sgs1 mgt1 strain (AID 161);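 note: 0% = growth of cultures given vehicle only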; details: S. cerevisiae sgs1 mgt1 strain, active compounds read high
How it was run: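 Test agents were incubated with a DNA-repair-mutant yeast strain. Growth was then read and compared against vehicle-treated controls.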

[9] = NCI Yeast Anticancer Drug Screen. Data for the CLN2oe strain (AID 163);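 note: 0% = growth of vehicle-only control cultures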; details: S. cerevisiae CLN2oe strain, active compounds read high
How it was run: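 Inhibition relative to vehicle-treated yeast is reported. Cells: strain with genetic alteration in cell-cycle control, grown with compound.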

[10] = NCI Yeast Anticancer Drug Screen. Data for the cln2 rad14 strain (AID 165);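 note: 0% = growth equal to vehicle treated cultures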; details: S. cerevisiae cln2 rad14 strain, active compounds read high
How it was run: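 Each compound was tested on cln2 rad14 yeast. Inhibition of growth was calculated against vehicle-exposed controls.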

[11] = NCI Yeast Anticancer Drug Screen. Data for the bub3 strain (AID 167); details: S. cerevisiae bub3 mutant strain, active compounds read high
How it was run: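 Steps: expose the mutant yeast strain to compound; grow alongside vehicle-treated cultures; measure growth; express inhibition against the vehicle cultures.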

[12] = NCI Yeast Anticancer Drug Screen. Data for the wt2 strain (AID 169);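 note: 0% = growth of vehicle-treated yeast cultures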; details: S. cerevisiae wt2 strain growth inhibition, active compounds read high
How it was run: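 Inhibition of yeast growth was determined after compound treatment, normalised to controls receiving only vehicle.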

[13] = NCI Yeast Anticancer Drug Screen. Data for the mlh1 strain (AID 171);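 note: 0% = growth of vehicle-treated control cultures of the same strain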; details: S. cerevisiae mlh1 strain growth inhibition, active compounds read high
How it was run: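 Vehicle-normalised growth inhibition of a repair- or checkpoint-altered yeast strain following compound treatment.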

[14] = NCI Yeast Anticancer Drug Screen. Data for the sgs1 strain (AID 173);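 note: 0% = growth of vehicle-only control cultures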; details: S. cerevisiae sgs1 mutant, active compounds read high
How it was run: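 Screen format: yeast with repair or checkpoint alterations, compound exposure, growth read relative to vehicle.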

[15] = NCI Yeast Anticancer Drug Screen. Data for the mlh1 rad18 strain (AID 175); details: S. cerevisiae mlh1 rad18 strain growth inhibition, active compounds read high
How it was run: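 Vehicle-treated cultures served as the reference for growth inhibition in a yeast strain carrying DNA damage repair alterations exposed to each compound.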

[16] = NCI Yeast Anticancer Drug Screen. Data for the rad18 strain (AID 177); details: S. cerevisiae rad18 mutant growth inhibition, active compounds read high
How it was run: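 Test articles were incubated with altered yeast defective in DNA damage repair. Results are given as inhibition of growth versus vehicle.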

[17] = at 5.0 µM (retest, dose inferred, filed as 0.5)
[18] = at 50.0 µM (retest, dose inferred, filed as 5.0)

Measured: growth inhibition

O=C(O)C(=Cc1ccc(-c2ccccc2)cc1)C(=O)O
active: [1]; at 100.0 µM 87% | [2]; at 100.0 µM 88% | [4]; at 100.0 µM 90% | [5]; at 100.0 µM 88% | [6]; at 100.0 µM 92% | [7]; at 100.0 µM 90% | [9]; at 100.0 µM 88% | [11]; at 33.0 µM 72% | [11]; at 50.0 µM 71.8% | [11]; at 100.0 µM 93% | [12]; at 100.0 µM 89% | [13]; at 100.0 µM 94% | [14]; at 33.0 µM 72% | [14]; at 100.0 µM 92% | [15]; at 50.0 µM 70.9% | [16]; at 33.0 µM 70% | [16]; at 100.0 µM 91%
inactive: [1]; at 1.2 µM 6% | [1]; at 3.7 µM 10% | [1]; at 11.0 µM 24% | [1]; at 33.0 µM 50% | [2]; at 1.2 µM 2% | [2]; at 3.7 µM 4% | [2]; at 11.0 µM 16% | [2]; at 33.0 µM 55% | [3]; at 1.2 µM -1% | [3]; at 3.7 µM -1% | [3]; at 11.0 µM -1% | [3]; at 33.0 µM 6% | [3]; at 100.0 µM 25% | [4]; at 1.2 µM 2% | [4]; at 3.7 µM 4% | [4]; at 11.0 µM 22% | [4]; at 33.0 µM 58% | [5]; at 1.2 µM 0% | [5]; at 3.7 µM -5% | [5]; [17] 2% | [5]; at 11.0 µM 11% | [5]; at 33.0 µM 54% | [5]; [18] 23% | [5]; at 50.0 µM 60.1% | [6]; at 1.2 µM 4% | [6]; at 3.7 µM 7% | [6]; [17] -7% | [6]; at 11.0 µM 30% | [6]; at 33.0 µM 60% | [6]; [18] 63% | [6]; at 50.0 µM 46.5% | [7]; at 1.2 µM 5% | [7]; at 3.7 µM 8% | [7]; at 11.0 µM 17% | [7]; at 33.0 µM 46% | [8]; [17] 4% | [8]; [18] 24% | [8]; at 50.0 µM 31.5% | [9]; at 1.2 µM 5% | [9]; at 3.7 µM 7% | [9]; at 11.0 µM 22% | [9]; at 33.0 µM 56% | [10]; [17] 46% | [10]; [18] 27% | [10]; at 50.0 µM 23.7% | [11]; at 1.2 µM 1% | [11]; at 3.7 µM 1% | [11]; [17] -10% | [11]; at 11.0 µM 24% | [11]; [18] 43% | [12]; at 1.2 µM 0% | [12]; at 3.7 µM 3% | [12]; at 11.0 µM 17% | [12]; at 33.0 µM 61% | [13]; at 1.2 µM 3% | [13]; at 3.7 µM 5% | [13]; at 11.0 µM 23% | [13]; at 33.0 µM 69% | [14]; at 1.2 µM 3% | [14]; at 3.7 µM 7% | [14]; at 11.0 µM 26% | [15]; [17] -2% | [15]; [18] 19% | [16]; at 1.2 µM 3% | [16]; at 3.7 µM 7% | [16]; at 11.0 µM 20%
